Experimental data published in PubChem BioAssay AID623996 (NMMLSC, 2012).
Results with a measured potency or affinity are listed apart. The source made the active and inactive calls.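 Rule for the calls: active = fitted concentration giving half the maximal Nile Red retention below 100 µM; inactive = the rest.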

Molecular target: Multidrug resistance protein CDR1 (Candida albicans) (UniProt P43071)
Assay: CaCdr1 efflux pump inhibitor potency, dose response, singleplex, Cherry Pick2 set (AID 623996)
Conditions: S. cerevisiae AD/CaCDR1, Nile Red efflux inhibition, flow cytometry; series mostly up to 100 µM

Chain of Multidrug resistance protein CDR1 (Candida albicans) (P43071 whole entry, looked up): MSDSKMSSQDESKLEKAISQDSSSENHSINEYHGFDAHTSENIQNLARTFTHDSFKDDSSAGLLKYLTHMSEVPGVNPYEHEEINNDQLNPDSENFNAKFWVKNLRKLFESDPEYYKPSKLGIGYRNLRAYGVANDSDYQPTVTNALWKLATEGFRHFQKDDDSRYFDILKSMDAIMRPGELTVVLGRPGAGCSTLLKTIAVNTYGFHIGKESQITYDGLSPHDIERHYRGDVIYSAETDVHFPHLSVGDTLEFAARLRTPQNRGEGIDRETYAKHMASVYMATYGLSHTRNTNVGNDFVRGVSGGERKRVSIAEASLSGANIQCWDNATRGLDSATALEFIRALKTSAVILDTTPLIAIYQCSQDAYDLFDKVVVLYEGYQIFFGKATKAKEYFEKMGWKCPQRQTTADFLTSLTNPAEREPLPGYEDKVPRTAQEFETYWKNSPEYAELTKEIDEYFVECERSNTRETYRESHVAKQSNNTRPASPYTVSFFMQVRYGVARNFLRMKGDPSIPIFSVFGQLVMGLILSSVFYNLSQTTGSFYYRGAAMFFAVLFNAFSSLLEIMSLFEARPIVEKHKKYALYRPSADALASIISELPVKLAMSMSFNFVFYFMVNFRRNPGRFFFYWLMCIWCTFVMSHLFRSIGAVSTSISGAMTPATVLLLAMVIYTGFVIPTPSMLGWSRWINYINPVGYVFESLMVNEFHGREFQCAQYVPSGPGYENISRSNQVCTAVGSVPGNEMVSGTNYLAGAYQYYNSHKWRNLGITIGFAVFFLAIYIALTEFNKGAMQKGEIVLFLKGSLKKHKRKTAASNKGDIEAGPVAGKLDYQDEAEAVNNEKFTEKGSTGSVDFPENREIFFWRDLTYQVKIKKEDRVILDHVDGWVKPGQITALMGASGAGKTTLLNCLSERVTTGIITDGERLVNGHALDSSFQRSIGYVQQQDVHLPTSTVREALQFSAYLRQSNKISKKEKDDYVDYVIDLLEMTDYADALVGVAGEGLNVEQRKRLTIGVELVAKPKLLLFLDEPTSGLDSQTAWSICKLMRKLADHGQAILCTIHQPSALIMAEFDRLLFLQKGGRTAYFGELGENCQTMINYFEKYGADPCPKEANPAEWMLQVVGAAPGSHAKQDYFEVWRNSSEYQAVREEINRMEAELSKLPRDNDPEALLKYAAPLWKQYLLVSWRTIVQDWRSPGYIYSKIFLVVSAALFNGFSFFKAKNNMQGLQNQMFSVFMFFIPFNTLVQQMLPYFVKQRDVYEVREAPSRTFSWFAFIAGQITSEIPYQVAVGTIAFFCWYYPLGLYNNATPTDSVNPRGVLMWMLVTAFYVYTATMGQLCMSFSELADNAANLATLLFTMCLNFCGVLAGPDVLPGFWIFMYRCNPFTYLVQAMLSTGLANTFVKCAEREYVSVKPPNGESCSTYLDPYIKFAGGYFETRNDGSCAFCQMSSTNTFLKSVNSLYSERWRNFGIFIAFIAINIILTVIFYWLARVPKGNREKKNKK

outcome, inactive:
Cc1cccc2sc(N(CCCN(C)C)C(=O)c3ccc(Cl)s3)nc12
CC(C)C(=O)N1CCN(c2ccccc2NC(=O)c2ccc3c(c2)OCCO3)CC1
Cc1ccc(-c2c[n+](CC(=O)N3c4ccccc4Sc4ccccc43)c3n2CCC3)cc1
C[C@@]12C(=O)Nc3cc(F)c(F)cc3C(=O)N1[C@H]1c3cc(Cl)ccc3OC[C@@H]1[C@@H]2c1ccccc1
O=C(C[n+]1cc(-c2ccc(Cl)cc2)n2c1CCC2)N1c2ccccc2Sc2ccccc21
CCCCCCCCCC[N+](C)(C)CC/C=C1/c2ccccc2Sc2ccc(Cl)cc21
O=C(/C=C/c1cccs1)N1CCC2(CC1)Oc1ccc(F)cc1C(=O)C21CC(c2ccccc2)=NO1 (stereo unspecified)
Cc1ccc(C)c(N2CCN(C(=O)C3CCCN(c4ncnc5c4nc4n5CCCCC4)C3)CC2)c1 (stereo unspecified)
NS(=O)(=O)c1ccc(N2N=C(c3ccccc3)CC2c2ccc(Br)cc2)cc1 (stereo unspecified)
CCC(Cc1ccccc1)OC(=O)c1ccccc1C(=O)O (stereo unspecified)
Cc1ccc2c(c1)[C@H]1[C@H](CO2)[C@H](c2ccccc2)[C@]2(C)C(=O)Nc3cc(F)c(F)cc3C(=O)N12
NS(=O)(=O)c1ccc(N2N=C(c3ccccc3)CC2c2cccc(Br)c2)cc1 (stereo unspecified)
COc1ccc(C2CC(c3cccc(OC)c3)=NN2c2ccc(S(N)(=O)=O)cc2)cc1 (stereo unspecified)
COc1ncccc1C(=O)NC1CCCc2c1cnn2-c1cc(C)cc(C)c1 (stereo unspecified)
NC1=NC[C@@H](Cc2ccc(O)cc2)N1CCCCC1CCCCC1
CC(C)C(=O)N1CCC2(CC1)Oc1ccc(Cl)cc1C(=O)C21CC(c2ccc(Cl)cc2)=NO1 (stereo unspecified)
Cc1ccc(CN2C(=O)C(CC(C)C)Nc3ncnc(N4CCN(c5ccccc5)CC4)c32)cc1 (stereo unspecified)
COc1cc(OC)c2ccc(=O)oc2c1C(CCN1CCCC(C)C1)c1ccc(N(C)C)cc1 (stereo unspecified)
COc1ccc(C(=O)NC2CC(C)(C)Cc3c2cnn3-c2ccccc2)c(OC)c1 (stereo unspecified)
O=C(NC1CCCc2c1cnn2-c1ccccc1F)c1ccccn1 (stereo unspecified)
CCCCNC(=O)C1CCC(CNc2nc(=S)[nH]c3ccccc23)CC1 (stereo unspecified)
CCCCCc1cc(=O)oc2c(C(CCN3CCCC(C)C3)c3ccc(N(C)C)cc3)c(OC)cc(OC)c12 (stereo unspecified)
Cc1ccc(N2CCN(C(=O)C3CCCN(c4ncnc5c4nc4n5CCCCC4)C3)CC2)c(C)c1 (stereo unspecified)
COc1ccc(CNC(=O)C(C#N)c2nc3ccccc3nc2N2CCCC2)cc1 (stereo unspecified)
COc1ccc2nc(NC(=O)c3cccs3)sc2c1
Cc1ccc(O)c(C(=O)c2cnc3c(c2)CN(C)C(=O)N3)c1
N#CC(C(=O)NCc1ccccc1)c1nc2ccccc2nc1N1CCCC1 (stereo unspecified)
COc1ccc(CNC(=O)C(C#N)c2nc3ccccc3nc2N2CCN(C)CC2)cc1 (stereo unspecified)
O=C(c1ccoc1)N1CCC2(CC1)Oc1ccc(F)cc1C(=O)C21CC(c2ccc(Cl)cc2)=NO1 (stereo unspecified)
CCOc1cccc2sc(NC(=O)c3ccc(Br)s3)nc12
COc1ccc(OC)c2sc(NC(=O)c3ccc(Br)s3)nc12
